# Many of the other results were omitted from the sample, so the strongest signals are more common in it than they were.
# What was measured:
# Test in all cases: glycan array binding signal (z-score within array); higher = stronger binding
# Details in all cases: glycan notation: IUPAC condensed, linker removed
# [1] = biological target: Fuc(a1-2)Gal(b1-3)GalNAc(a1-3)[Fuc(a1-2)]Gal(b1-4)GlcNAc
# Summary of the method: (§1)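 The binding signal is a Z-score computed within each array. Data were drawn from 3228 arrays in the Consortium for Functional Glycomics database, restricted to those with a known protein sequence. Scores were averaged over arrays of the same protein sequence at different concentrations or buffers, and over linkers, and negative values can be taken as non-binding.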
# [2] = biological target: Fuc(a1-2)Gal(b1-3)GalNAc(b1-4)[Neu5Ac(a2-3)]Gal(b1-4)Glc
# Summary of the method: as §1
# [3] = biological target: Fuc(a1-2)Gal(b1-3)GlcNAc(b1-3)[Gal(b1-4)GlcNAc(b1-6)]Gal(b1-4)Glc
# Summary of the method: as §1
# [4] = biological target: Fuc(a1-2)Gal(b1-3)[Fuc(a1-4)]GlcNAc(b1-3)[Fuc(a1-3)[Gal(b1-4)]GlcNAc(b1-6)]Gal(b1-4)Glc
# Summary of the method: as §1
# [5] = biological target: Fuc(a1-2)Gal(b1-4)GlcNAc(b1-2)[Fuc(a1-2)Gal(b1-4)GlcNAc(b1-4)]Man(a1-3)[Fuc(a1-2)Gal(b1-4)GlcNAc(b1-2)Man(a1-6)]Man(b1-4)GlcNAc(b1-4)GlcNAc
# Summary of the method: as §1
# [6] = biological target: Fuc(a1-2)[Gal(a1-3)]Gal(b1-3)GlcNAc
# Summary of the method: as §1
# [7] = biological target: Fuc(a1-2)[Gal(a1-3)]Gal(b1-4)Glc
# Summary of the method: as §1
# [8] = biological target: Fuc(a1-2)[Gal(a1-4)]Gal(b1-4)GlcNAc
# Summary of the method: as §1
# [9] = biological target: Fuc(a1-2)[GalNAc(a1-3)]Gal(b1-4)Glc
# Summary of the method: as §1
# [10] = biological target: Fuc(a1-2)[GalNAc(a1-3)]Gal(b1-4)GlcNAc
# Summary of the method: as §1
# [11] = biological target: Fuc(a1-2)[GalNAc(a1-3)]Gal(b1-4)GlcNAc(b1-2)Man(a1-3)[Fuc(a1-2)[GalNAc(a1-3)]Gal(b1-4)GlcNAc(b1-2)Man(a1-6)]Man(b1-4)GlcNAc(b1-4)GlcNAc
# Summary of the method: as §1
# [12] = biological target: Fuc(a1-3)[Gal(b1-4)]GlcNAc(b1-4)Gal(b1-4)[Fuc(a1-3)]GlcNAc(b1-4)Gal(b1-4)[Fuc(a1-3)]GlcNAc
# Summary of the method: as §1
# Fuc(a1-4)GlcNAc = biological target: Fuc(a1-4)GlcNAc
# Summary of the method: as §1
# Gal(a1-3)Gal(b1-4)Glc = biological target: Gal(a1-3)Gal(b1-4)Glc
# Summary of the method: as §1
# [13] = biological target: Gal(a1-4)Gal(b1-4)GlcNAc(b1-2)Man(a1-3)[Gal(a1-4)Gal(b1-4)GlcNAc(b1-2)Man(a1-6)]Man(b1-4)GlcNAc(b1-4)GlcNAc
# Summary of the method: as §1
# Gal(b1-3)GlcNAc = biological target: Gal(b1-3)GlcNAc
# Summary of the method: as §1
# [14] = biological target: Gal(b1-3)GlcNAc(b1-2)Man(a1-3)[Gal(b1-3)GlcNAc(b1-2)Man(a1-6)]Man(b1-4)GlcNAc(b1-4)GlcNAc
# Summary of the method: as §1
# [15] = biological target: Gal(b1-3)GlcNAc(b1-2)Man(a1-3)[Gal(b1-3)GlcNAc(b1-2)Man(a1-6)]Man(b1-4)GlcNAc(b1-4)[Fuc(a1-6)]GlcNAc
# Summary of the method: as §1
# [16] = biological target: Gal(b1-3)[Fuc(a1-4)]GlcNAc(b1-2)Man(a1-3)[Gal(b1-3)[Fuc(a1-4)]GlcNAc(b1-2)Man(a1-6)]Man(b1-4)GlcNAc(b1-4)GlcNAc
# Summary of the method: as §1
# [17] = biological target: Gal(b1-3)[Fuc(a1-4)]GlcNAc(b1-2)Man(a1-3)[Gal(b1-3)[Fuc(a1-4)]GlcNAc(b1-2)Man(a1-6)]Man(b1-4)GlcNAc(b1-4)[Fuc(a1-6)]GlcNAc
# Summary of the method: as §1
# [18] = biological target: Gal(b1-3)[Neu5Ac(a2-6)]GalNAc
# Summary of the method: as §1
# [19] = biological target: Gal(b1-3)[Neu5Ac(a2-6)]GlcNAc(b1-6)Gal(b1-4)Glc
# Summary of the method: as §1
# [20] = biological target: Gal(b1-4)GlcNAc(b1-2)Man(a1-3)[Gal(b1-4)GlcNAc(b1-2)Man(a1-6)]Man(b1-4)GlcNAc(b1-4)[Fuc(a1-6)]GlcNAc
# Summary of the method: as §1
# [21] = biological target: Gal(b1-4)GlcNAc(b1-2)Man(a1-3)[GlcNAc(b1-2)Man(a1-6)]Man(b1-4)GlcNAc(b1-4)GlcNAc
# Summary of the method: as §1
# [22] = biological target: Gal(b1-4)GlcNAc(b1-6)Gal(b1-4)GlcNAc
# Summary of the method: as §1
# [23] = biological target: Gal3S(b1-3)[Fuc(a1-4)]GlcNAc
# Summary of the method: as §1
# Gal3S(b1-4)Glc6S = biological target: Gal3S(b1-4)Glc6S
# Summary of the method: as §1
# Gal3S(b1-4)GlcNAc6S = biological target: Gal3S(b1-4)GlcNAc6S
# Summary of the method: as §1
# Gal3S6S(b1-4)GlcNAc6S = biological target: Gal3S6S(b1-4)GlcNAc6S
# Summary of the method: as §1
# Gal6S(b1-3)GlcNAc6S = biological target: Gal6S(b1-3)GlcNAc6S
# Summary of the method: as §1
# Gal6S(b1-4)GlcNAc6S = biological target: Gal6S(b1-4)GlcNAc6S
# Summary of the method: as §1
# GalNAc(b1-6)GalNAc = biological target: GalNAc(b1-6)GalNAc
# Summary of the method: as §1
# Glc(b1-6)Glc = biological target: Glc(b1-6)Glc
# Summary of the method: as §1
# GlcA(b1-3)GlcNAc = biological target: GlcA(b1-3)GlcNAc
# Summary of the method: as §1
# [24] = biological target: GlcNAc(a1-4)Gal(b1-4)GlcNAc(b1-3)Gal(b1-4)[Fuc(a1-3)]GlcNAc(b1-3)Gal(b1-4)[Fuc(a1-3)]GlcNAc
# Summary of the method: as §1
# [25] = biological target: GlcNAc(b1-2)Man(a1-3)[GlcNAc(b1-4)][GlcNAc(b1-2)Man(a1-6)]Man(b1-4)GlcNAc(b1-4)GlcNAc
# Summary of the method: as §1
# [26] = biological target: GlcNAc(b1-2)[GlcNAc(b1-4)]Man(a1-3)[GlcNAc(b1-4)][GlcNAc(b1-2)Man(a1-6)]Man(b1-4)GlcNAc(b1-4)GlcNAc
# Summary of the method: as §1
# [27] = biological target: Neu5Ac(a2-3)Gal(b1-3)GalNAc(b1-3)Gal(a1-4)Gal(b1-4)Glc
# Summary of the method: as §1
# [28] = biological target: Neu5Ac(a2-3)Gal(b1-3)GlcNAc(b1-3)Gal(b1-3)GlcNAc
# Summary of the method: as §1
# [29] = biological target: Neu5Ac(a2-3)Gal(b1-3)[Fuc(a1-4)]GlcNAc(b1-3)Gal(b1-3)[Fuc(a1-4)]GlcNAc
# Summary of the method: as §1
# [30] = biological target: Neu5Ac(a2-3)Gal(b1-4)GlcNAc(b1-3)Gal(b1-3)GlcNAc
# Summary of the method: as §1
# [31] = biological target: Neu5Ac(a2-3)Gal(b1-4)GlcNAc(b1-6)[Neu5Ac(a2-3)Gal(b1-3)]GalNAc
# Summary of the method: as §1
# [32] = biological target: Neu5Ac(a2-3)Gal(b1-4)[Fuc(a1-3)]GlcNAc(b1-3)GalNAc
# Summary of the method: as §1
# [33] = biological target: Neu5Ac(a2-3)Gal(b1-4)[Fuc(a1-3)]GlcNAc(b1-6)[Gal(b1-3)]GalNAc
# Summary of the method: as §1
# [34] = biological target: Neu5Ac(a2-3)[GalNAc(b1-4)]Gal(b1-4)GlcNAc(b1-3)GalNAc
# Summary of the method: as §1
# [35] = biological target: Neu5Ac(a2-6)Gal(b1-4)GlcNAc(b1-2)Man(a1-3)[GlcNAc(b1-2)Man(b1-4)GlcNAc(b1-2)Man(a1-6)]Man(b1-4)GlcNAc(b1-4)GlcNAc
# Summary of the method: as §1
# [36] = biological target: Neu5Ac(a2-6)Gal(b1-4)GlcNAc(b1-2)Man(a1-3)[Man(a1-6)]Man(b1-4)GlcNAc(b1-4)GlcNAc
# Summary of the method: as §1
# [37] = biological target: Neu5Ac(a2-6)Gal(b1-4)GlcNAc(b1-3)Gal(b1-4)GlcNAc(b1-3)Gal(b1-4)GlcNAc
# Summary of the method: as §1
# [38] = biological target: Neu5Ac(a2-6)Gal(b1-4)GlcNAc(b1-3)Gal(b1-4)[Fuc(a1-3)]GlcNAc(b1-3)Gal(b1-4)[Fuc(a1-3)]GlcNAc
# Summary of the method: as §1
# [39] = biological target: Neu5Ac(a2-8)Neu5Ac(a2-3)[Gal(b1-3)GalNAc(b1-4)]Gal(b1-4)Glc
# Summary of the method: as §1
binder,measurement,setting,value
"rPitB (Streptococcus pneumoniae), A0A0I7U739 (protein) MSEIEIINAKKIYHDVPVIENLNITIPKGSLFTLLGASGCGKTTLLRMIAGFNSIKDGEFYFDDTKINNMEPSKRNIGLVFQNYAIFPHLTVRDNVAFGLMQKKVPKEELIQQTNKYLELMQIAQYAD",glycan array binding signal (z-score),[1],-0.708
same,glycan array binding signal (z-score),[2],-0.128
same,glycan array binding signal (z-score),[3],-0.397
same,glycan array binding signal (z-score),[4],0.227
same,glycan array binding signal (z-score),[5],0.316
same,glycan array binding signal (z-score),[6],-0.113
same,glycan array binding signal (z-score),[7],1.11
same,glycan array binding signal (z-score),[8],-0.108
same,glycan array binding signal (z-score),[9],-0.271
same,glycan array binding signal (z-score),[10],-0.509
same,glycan array binding signal (z-score),[11],0.481
same,glycan array binding signal (z-score),[12],3.03
same,glycan array binding signal (z-score),Fuc(a1-4)GlcNAc,-0.579
same,glycan array binding signal (z-score),Gal(a1-3)Gal(b1-4)Glc,-0.617
same,glycan array binding signal (z-score),[13],1.43
same,glycan array binding signal (z-score),Gal(b1-3)GlcNAc,-0.704
same,glycan array binding signal (z-score),[14],0.944
same,glycan array binding signal (z-score),[15],0.638
same,glycan array binding signal (z-score),[16],3.68
same,glycan array binding signal (z-score),[17],2.09
same,glycan array binding signal (z-score),[18],0.092
same,glycan array binding signal (z-score),[19],-0.142
same,glycan array binding signal (z-score),[20],0.8
same,glycan array binding signal (z-score),[21],-0.568
same,glycan array binding signal (z-score),[22],-0.596
same,glycan array binding signal (z-score),[23],-0.575
same,glycan array binding signal (z-score),Gal3S(b1-4)Glc6S,0.112
same,glycan array binding signal (z-score),Gal3S(b1-4)GlcNAc6S,0.471
same,glycan array binding signal (z-score),Gal3S6S(b1-4)GlcNAc6S,-0.233
same,glycan array binding signal (z-score),Gal6S(b1-3)GlcNAc6S,0.052
same,glycan array binding signal (z-score),Gal6S(b1-4)GlcNAc6S,0.24
same,glycan array binding signal (z-score),GalNAc(b1-6)GalNAc,-0.608
same,glycan array binding signal (z-score),Glc(b1-6)Glc,-0.176
same,glycan array binding signal (z-score),GlcA(b1-3)GlcNAc,5.72
same,glycan array binding signal (z-score),[24],3.89
same,glycan array binding signal (z-score),[25],-0.914
same,glycan array binding signal (z-score),[26],-1.01
same,glycan array binding signal (z-score),[27],-0.604
same,glycan array binding signal (z-score),[28],-0.301
same,glycan array binding signal (z-score),[29],2.33
same,glycan array binding signal (z-score),[30],-0.394
same,glycan array binding signal (z-score),[31],0.027
same,glycan array binding signal (z-score),[32],4.13
same,glycan array binding signal (z-score),[33],2.86
same,glycan array binding signal (z-score),[34],-0.463
same,glycan array binding signal (z-score),[35],-0.255
same,glycan array binding signal (z-score),[36],0.505
same,glycan array binding signal (z-score),[37],0.323
same,glycan array binding signal (z-score),[38],0.032
same,glycan array binding signal (z-score),[39],-0.053

# Source: the supplement of paper PMC8728848
